Values joined by “and” are separate entries in the source; they are usually repeats but may differ in a detail not shown here. Identical values can stand only once. Active and inactive are the calls of the source.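 How the source made its calls, unless noted: active means compounds whose cell count with miR-34 switched on is under 0.7 times the count with it off; inactive means the rest.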
Assays:
[1] = stimulators of nuclear beta-catenin in C2C12, primary screen, imaging, WNT3A-conditioned medium, mouse C2C12, NPC library (AID 1117326; in the data active means nuclear beta-catenin stimulation mostly above about 4.2%, no sharp cut-off; inactive means mostly below about 10%); conditions: stronger effect = higher value
[2] = stimulators of insulin release from INS-1E, primary screen, cell-based, 5 mM glucose, NPC library (AID 1117329;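 active means compound raises insulin release from rat beta cells at 5 mM glucose, no numeric limit stated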); conditions: rat INS-1E insulin secretion, at 10 µM, stronger effect = higher value
[3] = growth inhibition of GSK3B-pretreated HCT116 cells – cell-based, CellTiter-Glo, 0.2 to 20 µM (AID 1117336;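 active means compounds lowering colon cancer cell viability after pretreatment blocking the GSK3B kinase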); conditions: HCT116 viability after GSK3B inhibitor, at 20 µM, stronger effect = higher value
[4] = inhibition of endothelial tube formation, primary screen, imaging, VEGF stimulated, CD31 staining, tube area, NPC library (AID 1117340;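 active means compound that reduces growth-factor-driven endothelial tube area in a mixed cell culture, no cutoff stated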); conditions: VEGF-stimulated ADSC/ECFC co-culture, at 10 µM, stronger effect = higher value
[5] = glucagon-like peptide 1 release enhancers, primary assay, NCI-H716 cell line, NPC library (AID 1117341;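 active means compound raises GLP1 secretion from the human gut endocrine cells, with no numeric limit stated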); conditions: NCI-H716 cells, at 10 µM, stronger effect = higher value
[6] = HCT116 colon cancer cell growth inhibition, primary screen, CellTiter-Glo luminescence, NPC library (AID 1117342;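 active means compounds that lower survival of HCT116 colon cancer cells in the luminescence readout, no numeric limit stated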); conditions: at 20 µM (top of the series)
[7] = CellTiter-Glo luminescent readout of SW480 viability loss, NPC library primary (AID 1117343;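 active means compounds that lower viability of the colon cancer cells in the luminescence readout, with no numeric limit stated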); conditions: CellTiter-Glo luminescence; at 20 µM (top of the series)
[8] = decreased DLD-1 cellular survival, CellTiter-Glo luminescent readout, NPC compound collection, primary HTS (AID 1117346;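 active means compounds that lower survival of DLD-1 colon cancer cells in the luminescence readout, no cutoff given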); conditions: DLD-1 viability, CellTiter-Glo luminescence; at 20 µM (top of the series)
[9] = target: 6-phosphogluconate dehydrogenase, decarboxylating (Homo sapiens) (UniProt P52209); test: 6PGD enzyme inhibitors, primary screen, biochemical, human, recombinant enzyme, NADPH absorbance (AID 1159550;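 active means at least 20% inhibition of 6-phosphogluconate dehydrogenase activity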); conditions: recombinant 6PGD, NADPH absorbance 341 nm; at 10 µM; stronger effect = higher value
6-phosphogluconate dehydrogenase, decarboxylating (Homo sapiens), sequence (P52209 whole entry, looked up): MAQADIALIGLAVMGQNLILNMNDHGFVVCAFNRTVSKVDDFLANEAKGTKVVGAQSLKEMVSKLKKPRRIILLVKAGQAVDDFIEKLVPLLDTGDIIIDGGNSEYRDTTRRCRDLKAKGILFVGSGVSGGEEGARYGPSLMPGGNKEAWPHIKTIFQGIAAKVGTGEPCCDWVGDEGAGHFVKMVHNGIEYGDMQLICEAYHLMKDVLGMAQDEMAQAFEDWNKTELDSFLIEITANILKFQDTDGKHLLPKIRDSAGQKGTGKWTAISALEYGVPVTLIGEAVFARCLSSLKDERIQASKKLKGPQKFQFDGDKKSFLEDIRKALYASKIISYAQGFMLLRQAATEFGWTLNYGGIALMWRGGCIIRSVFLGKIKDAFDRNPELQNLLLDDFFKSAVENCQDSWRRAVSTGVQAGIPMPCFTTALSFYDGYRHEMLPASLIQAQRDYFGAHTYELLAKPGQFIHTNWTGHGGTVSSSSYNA

[10] = differential killing of epithelial or mesenchymal cells, primary screen, imaging, PC-3E GFP, TEM4-18 mCherry, co-culture (AID 1345086;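 active means compounds killing one labelled cell type while sparing the other, by normalised counts and ratio limits, not self-fluorescent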;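 on all read-outs here: cells exposed to compound for 72 h before imaging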;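 on red/green cell ratio (normalised): normalised mesenchymal count divided by normalised epithelial count so high means epithelial killing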); conditions: imaging cell counts, at 1 µM; for red/green cell ratio (normalised): actives lie on both sides
[11] = tested on: Aerobactin synthetase IucA (Klebsiella pneumoniae hvKP1); test: Biochemical IucA enzyme inhibition primary screen of the Spectrum library (AID 1346200; call rule not given here;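 further: 100% = wells without compound and 0% = wells lacking enzyme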); conditions: malachite green pyrophosphate, A620, at 8 µM, stronger effect = lower value
[12] = sensitizers of A549 cells to miR-34 induction, primary screen, imaging, A549 dox-inducible miR-34, nuclei and caspase counts (AID 1347080); conditions: A549 miR-34 inducible, Hoechst nuclei count, 48 h
[13] = viability rescue of complex I mutant cybrids, primary screen, cell-based, galactose medium, ATP luminescence (AID 1645843;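 active means z-score of at least 1.8 in each of two replicates, scored against plate mean and spread of sample wells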;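 further: positive z means more ATP and so rescue of galactose-driven cybrid death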); conditions: complex I mutant cybrid cells, 72 h, stronger effect = higher value
[14] = liver-stage malaria parasite growth inhibition, primary screen, cell-based, HepG2, luciferase luminescence, HepG2 viability (AID 624349; in the data active means parasite load remaining mostly below about 12%, no sharp cut-off; inactive means mostly above about 10%;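 further: 100% = mean of DMSO negative control wells on the same plate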); conditions: P. berghei liver stage in HepG2, luciferase luminescence, concentration not given here; parasite load remaining: stronger effect = lower value; viability: measured here: HepG2 viability without parasites
[15] = target: NAD(+) hydrolase SARM1 (Homo sapiens) (UniProt Q6SZW1); test: SARM1 TIR NADase inhibitors, cell lysate, NAD-Glo luminescence (AID 1508614;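 active means compound whose remaining NAD level is above about 45 nM, limit read from the data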); conditions: SAM-TIR HEK293T lysate NADase, at 1 µM, stronger effect = higher value
NAD(+) hydrolase SARM1 (Homo sapiens), sequence (Q6SZW1 whole entry, looked up, the tested form may be a part): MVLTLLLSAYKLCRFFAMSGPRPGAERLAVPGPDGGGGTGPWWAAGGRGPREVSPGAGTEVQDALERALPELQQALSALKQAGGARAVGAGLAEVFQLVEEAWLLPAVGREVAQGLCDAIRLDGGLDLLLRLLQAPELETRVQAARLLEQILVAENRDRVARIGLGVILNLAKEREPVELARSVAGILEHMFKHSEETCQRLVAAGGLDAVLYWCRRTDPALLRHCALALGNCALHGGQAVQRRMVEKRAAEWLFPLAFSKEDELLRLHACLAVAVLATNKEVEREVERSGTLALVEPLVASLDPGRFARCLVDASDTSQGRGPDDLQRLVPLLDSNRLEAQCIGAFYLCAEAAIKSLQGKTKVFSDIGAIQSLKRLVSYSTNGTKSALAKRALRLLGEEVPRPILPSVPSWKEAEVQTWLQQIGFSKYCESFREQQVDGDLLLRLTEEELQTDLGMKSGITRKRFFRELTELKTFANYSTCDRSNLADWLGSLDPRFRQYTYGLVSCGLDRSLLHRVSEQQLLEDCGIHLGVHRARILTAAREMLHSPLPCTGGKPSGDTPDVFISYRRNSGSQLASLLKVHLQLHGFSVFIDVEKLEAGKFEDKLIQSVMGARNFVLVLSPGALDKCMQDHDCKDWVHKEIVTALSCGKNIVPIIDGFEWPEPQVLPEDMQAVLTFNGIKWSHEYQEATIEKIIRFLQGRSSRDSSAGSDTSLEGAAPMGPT

[16] = target: Mitogen-activated protein kinase 7 (Homo sapiens) (UniProt Q13164); test: ERK5 transactivation activators in reporter cells, primary screen, cell-based, HTS (AID 1508626;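 active means luciferase signal above three times the same-plate solvent-only control wells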;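 further: luciferase driven by Gal4-ERK5 fusion binding five Gal4 sites before minimal TATA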); conditions: HeLa Gal4-ERK5 transactivation, 18 h, at 5 µM, stronger effect = higher value
Mitogen-activated protein kinase 7 (Homo sapiens), sequence (Q13164 whole entry, looked up, the tested form may be a part): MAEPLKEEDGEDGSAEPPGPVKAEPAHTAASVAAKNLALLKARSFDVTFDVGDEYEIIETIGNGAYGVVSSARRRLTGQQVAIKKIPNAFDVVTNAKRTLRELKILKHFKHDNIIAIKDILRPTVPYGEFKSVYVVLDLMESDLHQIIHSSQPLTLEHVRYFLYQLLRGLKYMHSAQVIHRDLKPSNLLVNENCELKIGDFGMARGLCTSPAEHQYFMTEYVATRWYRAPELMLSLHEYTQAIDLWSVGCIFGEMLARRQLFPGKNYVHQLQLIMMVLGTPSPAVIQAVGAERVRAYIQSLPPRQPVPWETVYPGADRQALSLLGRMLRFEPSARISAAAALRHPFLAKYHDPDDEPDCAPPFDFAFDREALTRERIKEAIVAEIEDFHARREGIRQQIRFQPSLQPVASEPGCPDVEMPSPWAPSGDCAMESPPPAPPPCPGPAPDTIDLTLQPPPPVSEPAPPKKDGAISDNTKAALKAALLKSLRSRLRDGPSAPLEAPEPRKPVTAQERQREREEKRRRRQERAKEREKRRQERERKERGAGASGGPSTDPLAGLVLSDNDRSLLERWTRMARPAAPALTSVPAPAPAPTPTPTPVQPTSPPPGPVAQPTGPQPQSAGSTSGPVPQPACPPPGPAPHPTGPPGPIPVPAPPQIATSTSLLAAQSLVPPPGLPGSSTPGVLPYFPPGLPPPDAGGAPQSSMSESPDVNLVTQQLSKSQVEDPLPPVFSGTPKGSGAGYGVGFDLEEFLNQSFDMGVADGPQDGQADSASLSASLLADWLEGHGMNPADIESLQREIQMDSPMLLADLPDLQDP

[17] = suppressors of polyQ aggregation in yeast, 75Q-TubU reporter (AID 1593); conditions: Yeast 75Q polyglutamine aggregation reporter
[18] = inhibitors of mitochondrial cytochrome c release, biochemical, purified mitochondria (AID 1603); conditions: stronger effect = lower value;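 further: mouse liver mitochondria challenged with calcium chloride; signal normalized to the plate average as 100%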
[19] = inhibitors of polyQ protein aggregation (AID 1604); conditions: polyglutamine-induced protein aggregation inhibition assay; stronger effect = higher value; tested at 2.5 µM
[20] = survival rescue of mitochondrial mutant cells in low glucose, primary screen, MELAS cybrids, Rieske KO mouse fibroblasts, CellTiter-Glo (AID 1508586;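 active means mean z-score across replicates of 1.96 or higher in either the MELAS or the Rieske mutant cell line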;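 further: z relative to plate mean and SD of compound and empty wells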)
[21] = measured here: epithelial PC-3E GFP cell survival
[22] = measured here: mesenchymal TEM4-18 mCherry cell survival
[23] = measured here: relative caspase fold change +Dox/-Dox
[24] = measured here: total cells with miR-34 induction, stronger effect = lower value
[25] = measured here: total cells without miR-34 induction

Compound: COc1ccccc1N1CCNCC1
- nuclear beta-catenin stimulation ([1]; at 10 µM): 0.2% (inactive)
- nuclear beta-catenin stimulation ([1]; stimulation, at 2 µM): -0.4%
- insulin secretion stimulation [2]: -0.2% (inactive)
- viability decrease [3]: -7.7% (inactive)
- tube area decrease [4]: 7.7% (inactive)
- GLP1 secretion stimulation [5]: -2.3% (inactive)
- inhibition of viability [6]: -22.5% (inactive)
- viability decrease (inhibition) [7]: 106% (active)
- viability decrease (inhibition) [8]: -1.65% (inactive)
- inhibition [9]: -1.05% (inactive)
- red/green cell ratio (normalised) [10]: 0.87 (inactive)
- normalised cell number [10, 21]: 1.09
- normalised cell number [10, 22]: 0.94
- activity remaining [11]: 95.5% (inactive)
- fold change ([12]; stronger effect = lower value): 0.98 (inactive)
- fold change [12, 23]: 1.58
- cell count [12, 24]: 9780
- cell count [12, 25]: 9980
- z-score [13]: 1.06 (inactive)

Compound: COc1c2c(cc3c1OCO3)CCN(C)C2
- parasite load remaining [14]: 101% (inactive) and 78.2% (inactive)
- viability [14]: 102% and 69.9%
- nuclear beta-catenin stimulation ([1]; at 10 µM): 0.2% (inactive)
- nuclear beta-catenin stimulation ([1]; stimulation, at 2 µM): 1.3%
- insulin secretion stimulation [2]: -1.1% (inactive)
- viability decrease [3]: 5% (inactive)
- tube area decrease [4]: 4.7% (inactive)
- GLP1 secretion stimulation [5]: -0.1% (inactive)
- inhibition of viability [6]: -4.7% (inactive)
- viability decrease (inhibition) [7]: 36.7% (inactive)
- viability decrease (inhibition) [8]: 4.85% (inactive)
- inhibition [9]: 1.73% (inactive)
- activity remaining [11]: 120% (inactive)
- fold change ([12]; stronger effect = lower value): 0.866 (inactive)
- fold change [12, 23]: 1.09
- cell count [12, 24]: 9520
- cell count [12, 25]: 11000

Compound: C[C@H]1O[C@@H](O[C@H]2[C@@H](O)C[C@H](O[C@H]3[C@@H](O)C[C@H](O[C@H]4CC[C@@]5(C)[C@H](CC[C@@H]6[C@@H]5CC[C@]5(C)[C@@H](C7=CC(=O)OC7)CC[C@]65O)C4)O[C@@H]3C)O[C@@H]2C)C[C@H](O)[C@@H]1O
- nuclear beta-catenin stimulation ([1]; at 10 µM): 1.3% (inactive)
- nuclear beta-catenin stimulation ([1]; stimulation, at 2 µM): 1.9%
- insulin secretion stimulation [2]: 0.25% (inactive)
- viability decrease [3]: 84.5% (active)
- tube area decrease [4]: 112% (active)
- GLP1 secretion stimulation [5]: 11.6% (inactive)
- inhibition of viability [6]: 61.8% (active)
- viability decrease (inhibition) [7]: 75.8% (active)
- viability decrease (inhibition) [8]: 84.5% (active)
- inhibition [9]: -0.54% (inactive)
- remaining NAD [15]: 10 nM (inactive)
- luciferase signal [16]: 24 AU (inactive)

Compound: Clc1ccc(C(OCCN2CCCCC2)c2ccccc2)cc1 (stereo not drawn)
- score [17]: 1.14
- cytochrome c release ratio [18]: 1.33
- inhibition of aggregation [19]: 66.7%
- parasite load remaining [14]: 32.6% (inactive) and 77.7% (inactive)
- viability [14]: 91.9% and 79.6%
- nuclear beta-catenin stimulation ([1]; at 10 µM): 3.4% (inactive)
- nuclear beta-catenin stimulation ([1]; stimulation, at 2 µM): 2.6%
- insulin secretion stimulation [2]: 11.4% (inactive)
- viability decrease [3]: -162% (inactive)
- tube area decrease [4]: 4.5% (inactive)
- GLP1 secretion stimulation [5]: 7.9% (inactive)
- inhibition of viability [6]: 25.5% (inactive)
- viability decrease (inhibition) [7]: 72.3% (active)
- viability decrease (inhibition) [8]: 26.4% (inactive)
- inhibition [9]: 14.2% (inactive)
- red/green cell ratio (normalised) [10]: 0.83 (inactive)
- normalised cell number [10, 21]: 1.02
- normalised cell number [10, 22]: 0.85
- activity remaining [11]: 103% (inactive)
- fold change ([12]; stronger effect = lower value): 0.822 (inactive)
- fold change [12, 23]: 1.27
- cell count [12, 24]: 7820
- cell count [12, 25]: 9510
- z-score ([20]; MELAS cybrid survival, CellTiter-Glo 48 h, stronger effect = higher value): -1.82 (inactive)
- z-score ([20]; Rieske KO mouse fibroblast survival, CellTiter-Glo 72 h): -0.41
- remaining NAD [15]: 10 nM (inactive)
- luciferase signal [16]: 180 AU (active)

Compound: C=C(C)[C@H]1CN[C@H](C(=O)O)[C@H]1CC(=O)O
- nuclear beta-catenin stimulation ([1]; at 10 µM): 0% (inactive)
- nuclear beta-catenin stimulation ([1]; stimulation, at 2 µM): 1.5%
- insulin secretion stimulation [2]: -1.6% (inactive)
- viability decrease [3]: 3.4% (inactive)
- tube area decrease [4]: -7.3% (inactive)
- GLP1 secretion stimulation [5]: -2% (inactive)
- inhibition of viability [6]: -16% (inactive)
- viability decrease (inhibition) [7]: -0.1% (inactive)
- viability decrease (inhibition) [8]: -1.8% (inactive)
- inhibition [9]: 2.88% (inactive)
- fold change ([12]; stronger effect = lower value): 1.1 (inactive) and 0.956 (inactive)
- fold change ([12]; stronger effect = lower value, cell number ratio, induced over uninduced): 0.95 (inactive)
- fold change [12, 23]: 1.24 and 0.883 and 0.751
- cell count [12, 24]: 10600 and 5610 and 8280
- cell count [12, 25]: 9620 and 5900 and 8660
- remaining NAD [15]: 10 nM (inactive)
- luciferase signal [16]: 68 AU (inactive)
- z-score [13]: 0.445 (inactive) and 0.325 (inactive)

— PubChem BioAssay
